Source: PubChem BioAssay (several laboratories)
RAM network inh: inhibitors of the yeast RAM network, primary screen, dse1pr::URA3 reporter, 5-FOA selection; S. cerevisiae dse1pr::URA3 reporter, 5-FOA growth OD615, 2 d; analog-sensitive cbk1-as2 kinase mutant strain; inhibition, % at 50 µM; 190,000 compounds, 1.8% hits; AID 868, 2007;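 active = inhibition above a set limit, 3 SD over mean compound inhibition, cut at about 8.4% in these data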;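 also: 0% = DMSO-only wells with no growth and 100% = 10 µM 1-NA-PP1 full growth; inhibition rescues growth on 5-FOA so higher OD means more RAM inhibition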
L major viab: Leishmania major promastigote growth inhibition, primary screen. Leishmania major promastigotes, resazurin fluorescence viability. 200,000 compounds, 9% hits. inhibition, % at 10 µM; in the data active = inhibition above about 50%;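 also: promastigotes grown with compound for 44 hours at 28 °C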
WT yeast gro inh: growth inhibition of WT strain, primary screen, mitochondrial fusion inhibitor project, WT and mutant strains, chemical genetic. inhibition, % at 10 µM. AID 1362, 2008. mitochondrial fusion phenotypic screen. 190,000 compounds, 2.1% hits; in the data active = inhibition above about 58%; tested in S. cerevisiae
CHOP inh: inhibitors of CHOP promoter induction, primary screen, cell-based, unfolded protein response, luciferase reporter. CHO-K1 CHOP-promoter luciferase, tunicamycin-induced, 15-18 h. inhibition, % at 10 µM. 220,000 compounds, 3.8% hits;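 active = compounds that reduced the stress-induced luciferase reporter signal by more than about 70% of percent inhibition, limit read from the data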;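 also: 0% = tunicamycin plus vehicle and 100% = wells without tunicamycin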
* hit, by the source's call; / = no result given. Sampled rows, rich in hits. Any-hit rate of the full collection: about 13%.

SMILES	RAM network inh	L major viab	WT yeast gro inh	CHOP inh
Cc1cc(C)cc(C(=O)N(c2ccccn2)C(C)c2ccco2)c1 (centres undefined)	-1	-3	29	-10
O=C(c1ccncc1)c1ccc(N2CCN(C3CC(=O)N(Cc4cccs4)C3=O)CC2)cc1 (centres undefined)	1	18	-11	11
O=c1ccc2cc(S(=O)(=O)N3CCN(c4cc(Cl)ccc4Cl)CC3)ccc2o1	1	0	47	70*
CCOC(=O)C1=C(CN2CCC(C)CC2)NC(=O)NC1c1ccc(Cl)cc1 (centres undefined)	1	28	3	87*
O=C(c1cccc(Br)c1)c1conc1C(=O)c1ccco1	1	-3	67*	17
NC(=O)c1ccsc1NC(=O)c1ccc(S(=O)(=O)N2CCCC2)cc1	8	56*	-8	35
O=C(NC1CC1)C1=C[C@@H](c2ccc3c(c2)OCO3)C[C@@H](OCc2ccc(CO)cc2)O1	2	-5	-27	17
O=C(COC(=O)c1cc([N+](=O)[O-])ccc1NCCO)Nc1ccc2c(c1)OCO2	4	-2	5	3
COc1ccc(S(=O)(=O)Nc2nc3ccccc3s2)cc1OC	6	-7	9	-14
CCN(CC)c1ccc(/C=C(\C#N)c2ccccn2)cc1	0	12	68*	35
Cc1ccc(C(=O)c2no[n+]([O-])c2C(=O)c2ccc(C)cc2)cc1	0	-3	-1	82*
CCN(Cc1ccncc1)Cc1nc(CC2CC2)no1	5	-11	-19	6
COc1cccc2sc(N3CCN(c4nc5ccccc5s4)CC3)nc12	-1	-4	10	80*
CCOC(=O)CSc1nnc(-c2ccc(Cl)cc2Cl)o1	1	-4	4	35
COc1cccc(CC2(CO)CCN(Cc3cn(C)nc3C)CC2)c1	1	75*	-6	4
CCC(C)n1c(SCC(=O)Nc2ccccc2C(F)(F)F)nc2ccsc2c1=O (centres undefined)	4	96*	18	45
Oc1ccc(-c2nccc(-c3ccc(Cl)cc3Cl)n2)cc1	1	20	-12	80*
Cc1nn(-c2ccccc2)c(C)c1/C=N/NC(=O)c1cc(-c2ccc(Br)s2)[nH]n1	2	56*	45	70*
Cc1ccc(-n2c(O)c(C=NCc3ccccn3)c3ccccc3c2=O)cc1C	1	71*	-2	11
Cc1ccc2nc(NNC(=O)c3ccc(S(=O)(=O)N4CCc5ccccc5C4)cc3)sc2c1	4	100*	-2	56
CC(=O)Nc1ccc(OS(=O)(=O)c2ccc(C(C)(C)C)cc2)cc1	3	5	-2	28
CCCN1C2=NCCN2c2ccccc21	0	-7	-20	-6
Nc1nc(N)nc(-c2ccccc2O)n1	-1	-1	-22	28
CNC(=O)C1=C(C)Nc2nc3ccccc3n2C1c1ccc(F)cc1 (centres undefined)	/	/	/	1
Cc1ccc(NC(=O)c2cc(S(=O)(=O)N3CCC4(CC3)OCCO4)ccc2F)cc1	0	96*	32	20
SMILES	RAM network inh	L major viab	WT yeast gro inh	CHOP inh
N#Cc1cccc(C(c2nnnn2C2CCCC2)N2CCCCCC2)c1 (centres undefined)	-1	18	-7	25
CNC(=S)N/N=C(\C)c1ccc(C)c(C)c1	-1	-9	31	9
Cn1cc(CN2CCN(Cc3ccc4c(c3)OCO4)CC2)c(-c2ccccc2F)n1	-1	60*	5	5
O=S(=O)(NCC(c1cccnc1)N1CCN(c2ccccc2)CC1)c1cccs1 (centres undefined)	1	89*	20	45
Cc1cc(C(=O)Nc2cccc(/C=C/C(=O)O)c2)c(C)o1	1	-3	4	9
CCCCCCC(=O)Nc1nc(C)c(-c2csc(Nc3cc(OC)ccc3OC)n2)s1	6	71*	11	35
CCC(=O)Nc1cc(-c2nn(C)c(=O)c3ccccc23)ccc1N1CCOCC1	2	0	-17	-2
O=C(OCC(O)CN1CCCCC1)C12CC3CC(CC(C3)C1)C2 (centres undefined)	2	91*	1	25
CCOC(=O)N1CCC(N2CCN(S(=O)(=O)c3ccc([N+](=O)[O-])cc3)CC2)CC1	/	/	/	-8
COc1ccc(CCNC(=O)COc2ccc(S(=O)(=O)NC(C)C)cc2Cl)cc1OC	-1	-2	-12	2
Cc1cc(N2CCOCC2)nc2ccc(NC(=S)N3CCCCC3C)cc12 (centres undefined)	0	85*	-36	-32
COC(=O)c1ccccc1NC(=O)C1CCN(C(=O)c2cc(OC)c(OC)c(OC)c2)CC1	2	0	-13	-4
CCOC(=O)C1CCN(CC(=O)Nc2cc(C)nn2-c2nc3ccccc3s2)CC1	3	6	74*	41
Cc1cc(-c2nc(C)c(-c3nnc(SCC(=O)Nc4ccc(Cl)cc4)n3C)s2)no1	/	/	/	18
